# Hits are enriched below; roughly 7.9% of the tested compounds scored in any of these assays.
# HT1080-NT tox – kills 2HG-producing HT-1080-NT fibrosarcoma cells; HT-1080-NT fibrosarcoma viability, CellTiter-Glo ATP luminescence, 48 h; Potency, µM (top dose mostly 46.1 µM), without a hit: at the highest dose activity, negative = less viability, most hits filed as cytotoxic; 1.6% of 360,000 active; AID 686970;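 note: NT is the 2HG producing partner of a matched IDH1 knockdown line; 0% = DMSO-treated cells and -100% = media-only wells without cells; nearly all actives have a fitted effect of over 55% in size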
#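 HT-1080-NT; 750 cells/well; 5% FBS RPMI; 48 h compound, 37 degrees C; CellTiter-Glo luminescence; curve fitting and curve-class assignment.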
# SW480 rereplic – DNA re-replication induction in SW480 cells. Potency, µM (top dose mostly 46.1 µM), for the others: at the top dose re-replication activation, usual class: activators. 1.8% of 340,000 active. SW480 DNA re-replication, Hoechst DNA content imaging, 48 h. AID 624297; note: % of control where 0% means no effect; nearly all actives have a fitted effect of over 55% in size
#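 Quantitative HTS format with DMSO vehicle controls; 48 hr drug incubation at 37 C, then 40 min Hoechst staining and scanning imager measurement at 405 nm excitation.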
# HT1080 IDH1KD tx – toxicity to HT-1080 IDH1 knockdown cells (counter line) | HT-1080 IDH1 knockdown viability, ATP luminescence, 48 h | Potency, µM (titrated, usually from 46.1 µM), without a hit: top-dose activity, negative = toxicity, actives largely listed as cytotoxic | 2% of 360,000 active;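 note: 0% = DMSO wells and -100% = cell-free medium wells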
#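 % activity derives from luminescence (CellTiter-Glo), normalised to DMSO and no-cell wells. HT-1080-IDH1KD cells, 750/well, had 48 h compound exposure at 37 °C.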
# MCF10A rerep – inducers of DNA re-replication in MCF 10A breast cells | 2.9% of 350,000 active | MCF 10A DNA re-replication, Hoechst nuclear intensity, 48 h | Potency, µM (highest dose often 46.1 µM), without a hit: at the highest dose activity, positive = re-replication, actives largely listed as activators; note: % of control where 0% means no effect; nearly all actives have a fitted effect of over 50% in size
# KB-V1 MDR tox – KB-V1 MDR subline cytotoxicity; KB-V1 MDR cells viability, CellTiter-Glo, 72 h; Potency, µM (titrated, usually from 46.1 µM), most hits filed as cytotoxic; 3.4% of 400,000 active; AID 1347076; note: % is set by controls: 0 for no effect and ±100 for the full control effect; nearly all actives have a fitted effect of over 60% in size
#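 In this primary screen, KB-V1 cells overexpressing P-gp are incubated with library compounds (lowest to highest concentration) for 72 h at 37 degrees C before a luminescent ATP viability read.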
# KB-3-1 tox – KB-3-1 parental cell cytotoxicity | 1.4% of 400,000 active | AID 1347075 | Potency, µM (doses to about 46.1 µM), actives largely listed as cytotoxic | KB-3-1 viability, CellTiter-Glo ATP luminescence, 72 h; note: % is set by controls: 0 for no effect and ±100 for the full control effect; nearly all actives have a fitted effect of over 60% in size
#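 Screening of KB-3-1 cells (DMEM, 10% FBS, phenol-red free) ran from lowest to highest compound concentration; after 72 h at 37 °C viability was read luminescently and curves fitted.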
# * hit, by the source's call; i = inactive; ? = inconclusive; / = no result shown; [ ] = dose if it differs, or a comment. Calls come from the whole dose curve; as a rule, active = well fitted curve in the direction sought with a large enough effect; inconclusive = small, poorly fitted or top-dose-only effect, or another doubt; inactive = no such curve, though single readings can be large; an effect the other way counts as inactive or inconclusive. Potency is the fitted concentration of half-maximal effect.
SMILES,HT1080-NT tox,SW480 rereplic,HT1080 IDH1KD tx,MCF10A rerep,KB-V1 MDR tox,KB-3-1 tox
CCc1sc(Nc2cccc(C)c2C)nc1-c1cc2cccc(OC)c2oc1=O,/,/,/,/,i,i
Cc1ccc(CCNC(=O)C2CCCN(S(C)(=O)=O)C2)cc1 (stereo not given),8%,-3%,17%,-6%,i,i
Cc1cc(NCc2ccccc2)n2ncc(-c3ccccc3)c2n1,-22%,?,-26%,18µM*,i,?
Oc1ccccc1C1OCC2(CO1)COC(c1ccccc1O)OC2 (stereo not given),0%,-2%,-9%,5%,i,?
C=CCn1c(COc2ccccc2F)nnc1SCC(=O)c1c[nH]c2ccccc12,0%,-6%,-13%,17%,13µM*,?
CN(C)CCOC1(Cc2ccc(F)cc2)CCC(C(C)(C)C)CC1 (stereo not given),-20%,12%,-11%,11%,16µM*,i
CC1CCc2c(sc(NC(=O)c3ccccc3)c2C(=O)Nc2ccccc2)C1 (stereo not given),/,/,/,/,i,i
Cc1ccc(C)c(OCCn2cc(/C=C(/C#N)C(=O)NCC3CCCO3)c3ccccc32)c1 (stereo not given),-8%,25%,-12%,?,15µM*,i
CCOC(=O)Cc1c(C)c2ccc(N(CC)CC)cc2oc1=O,?,15µM*,-2%,18µM*,?,i
COc1cc2c(-c3cc(Br)ccc3O)nc3c(c(C)nn3-c3ccccc3)c2cc1OC,/,/,/,/,i,i
O=C(O)COc1cnc2ccccc2n1,-1%,-3%,2%,-2%,?,i
COc1cc(CNCCc2ccc(S(N)(=O)=O)cc2)ccc1OCc1ccc(Cl)cc1,-4%[9.24 µM],?,13µM*,13µM*,?,?
Cc1ccc(S(=O)(=O)/N=C2\C=C(Nc3cccc(C(=O)O)c3)C(=O)c3ccccc32)c(C)c1,10µM*,?,6.5µM*,6.5µM*,i,?
CCCCOC(=O)/C=C/c1ccc(OC(=O)OC)c(OC(=O)OC)c1,-27%,?,?,15µM*,i,?
CC1=Nc2cc(C(=O)NCc3ccco3)ccc2Sc2ccc(C)cc21,3.7µM*,1.3µM*,1.6µM*,1µM*,0.58µM*,?
O=C(NCCCN1CCCC1)c1cc(Sc2ccc(F)cc2)nc2ccccc12,21µM*,?,26µM*,?,?,i
COc1ccc(Cl)cc1NC(=O)CN(C)CC(=O)Nc1cc(OC)c(OC)c(OC)c1,12µM*,?,8.2µM*,?,i,4.6µM*
CCOC(=O)c1c(NC(=O)COc2ccccc2Br)sc2c1CCCCC2,/,/,/,/,i,i
Cc1nc2c(-c3ccc(F)cc3)c(C)nn2c(C)c1CCC(=O)N1CCC(Cc2ccccc2)CC1,-1%,1%,-11%,21µM*,i,?
C[C@H](CO)N1C[C@H](C)[C@@H](CN(C)C(=O)Nc2ccc(C(F)(F)F)cc2)Oc2ccc(NS(=O)(=O)c3cn(C)cn3)cc2C1=O,-12%,3%,-4%,10%,i,i
O=C1NN(c2ccccc2)C(=O)/C1=C/c1ccc(Sc2ccc(Cl)cc2)o1,-9%,29%,-6%,4.6µM*,i,i
CCc1noc(C)c1C(=O)Nc1nnc(C(CC)CC)s1,-3%,2%,-2%,9%,i,i
CCOC(=O)c1ccc(N2CCCCC2)c(NS(=O)(=O)c2ccc(C)cc2)c1,?,?,?,21µM*,?,?
CNc1ccc(/C=C2\C=Cc3ccccc32)cc1I,/,/,/,/,?,i
O=C(COc1ccccc1)Nc1nnc(SCc2cc(=O)c3ccccc3[nH]2)s1,/,/,/,/,i,i
SMILES,HT1080-NT tox,SW480 rereplic,HT1080 IDH1KD tx,MCF10A rerep,KB-V1 MDR tox,KB-3-1 tox
CSc1cc(-c2ccccc2)n(C)c(=O)c1C#N,-20%,-5%,-2%,?,?,i
COC(=O)c1sccc1NC(=O)CSc1ccc(Cl)cc1,20%,5%,8%,19%,23µM*,i
Nn1c(SCc2c(F)cccc2F)nnc1-c1ccccn1,14%,7.3µM*,30%,2%,i,i
CC(C)(C)c1ccc(CC(=O)N2CCC2(C)C(=O)Nc2cnc3ccccc3c2)cc1 (stereo not given),?,/,?,/,16µM*,?
CC1CN(C(=S)NC2CCCC2)CC(C)O1 (stereo not given),8%,-2%,8%,6%,i,i
COc1cccc(NC(=O)c2ccco2)c1,7%,-1%,0%,2%,i,i
COc1ccccc1CNC(=O)Nc1nc(C(N)Cc2ccc(Cl)cc2)cs1 (stereo not given),15µM*,/,21µM*,/,i,?
COc1cc(OC)c(NC(=O)Cc2c(C(=O)O)c(C)cn2C)cc1Cl,/,/,/,/,i,i
Cc1cc(C)cc(NC(=O)NCCn2nnc3cc(S(=O)(=O)N(C)C)ccc32)c1,/,/,/,/,i,i
COc1ccc(OC)c(S(=O)(=O)N2CCN(c3ccccc3OC)CC2)c1,-16%,3%,-10%,6%,i,i
CC1CCCN(c2ccc3nc4ccccc4c(=O)n3n2)C1 (stereo not given),-27%,-2%,-29%,-2%,7.3µM*,?
COc1ccc(/C=N/NC(=O)c2nc(-c3ccccc3)n(-c3ccccc3)n2)cc1,0%,-8%,9%,6%,i,i
Cc1[nH]c2ccccc2c1C1=NNC(=Nc2ccc(F)cc2)SC1,-26%,?,-24%,21µM*,i,?
Cc1ccc(C2CC(c3cccs3)=NN2C(=O)CCl)cc1 (stereo not given),4.6µM*,?,4.1µM*,?,?,?
C[C@@H]1CCCCO[C@H](CN(C)C(=O)Nc2ccccc2)[C@@H](C)CN([C@H](C)CO)C(=O)c2cc(NS(=O)(=O)c3cn(C)cn3)ccc2O1,9%,/,5%,/,i,i
CC(C)C(=O)N1CCN(c2nc(-c3ccc(Cl)cc3)cs2)CC1,-2%,?,?,?,i,i
COc1ccc(CC(N)c2csc(NC(=O)Nc3ccc(OC)cc3)n2)cc1 (stereo not given),23µM*,/,?,/,i,?
